Measured values as given in PubChem BioAssay.
Values joined by “and” are separate entries in the source; they are usually repeats but may differ in a detail not shown here. Identical values can stand only once. Inconclusive results are not listed. Active and inactive are the calls of the source.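 Rule for the calls, unless noted: active = normalized viability below 100% at a tested concentration; inactive = the rest.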

Legend:
[1] = viability loss with induced miR-34 in A549 – imaging, A549 dox-inducible miR-34, nuclei and caspase counts, primary screen (AID 1347080;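 active = compounds whose cell count with miR-34 switched on is under 0.7 times the count with it off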); settings: A549 miR-34 inducible, Hoechst nuclei count, 48 h
[2] = compounds altering HSF1 focus formation in cells – imaging, Selleck Cancer Library (AID 1347162; in the data active = plate-normalised HSF1 focus index below about 0.46); settings: human cells, HSF1 nuclear foci imaging, at 10 µM; SSMD: measured here: HSF1 foci SSMD mean; cell count: measured here: cell number; plate-normalised HSF1 focus index: stronger effect = lower value
[3] = MELAS cybrid and Rieske KO viability enhancers – cell-based, MELAS cybrids, Rieske KO mouse fibroblasts, CellTiter-Glo, primary screen (AID 1508586;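 active = mean z-score across replicates of 1.96 or higher in either the MELAS or the Rieske mutant cell line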;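 note: z relative to plate mean and SD of compound and empty wells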); settings: low glucose
[4] = drug combination growth inhibition, ovarian cancer – cell-based, oncology-focused library, rucaparib conditional, profiling panel (AID 1508598); settings: patient-derived ovarian cancer cells, CellTiter-Glo viability, 144 h, stronger effect = lower value
[5] = compounds altering viability of human ES cells (AID 493140; call rule not given here;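 note: cells exposed to compounds for four days before counting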); settings: human embryonic stem cell survival screen; stronger effect = higher value
[6] = chitosan synthesis blockers in C. neoformans – flow cytometry, Cibacron Brilliant Red staining (AID 1347148; call rule not given here;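 note: compound exposure lasted three days at 37 degrees C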); settings: Cryptococcus neoformans chitosan, stronger effect = lower value; at 10 µM unless noted
[7] = target: ATP-dependent translocase ABCB1 (Homo sapiens) (UniProt P08183); assay: P-glycoprotein substrate transport blockade – cell-based (AID 377; in the data active = fluorescence slope change above about 50%); settings: MDR1-expressing cells, fluorescent substrate accumulation slope; stronger effect = higher value; concentration not given here
[8] = compounds altering circadian rhythm period length – cell-based, LOPAC library, luminescence reporter (AID 2774; call rule not given here;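 note: values are relative to mean of DMSO wells on each plate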); settings: circadian reporter cells, at 7 µM, actives lie on both sides
[9] = P. berghei load reduction in hepatocytes – cell-based, HepG2, luciferase luminescence, HepG2 viability, primary screen (AID 624349; in the data active = parasite load remaining mostly below about 12%, no sharp cut-off; inactive = mostly above about 10%;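 note: 100% = mean of DMSO negative control wells on the same plate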); settings: P. berghei liver stage in HepG2, luciferase luminescence, concentration not given here; parasite load remaining: stronger effect = lower value; viability: measured here: HepG2 viability without parasites
[10] = system: Hepatitis C virus NS3 helicase; assay: blockers of NS3h binding to ssDNA – biochemical, fluorescence polarization, LOPAC1280 library, primary screen (AID 687035; in the data active = inhibition above about 37%); settings: Purified HCV NS3 helicase, Cy5-dT15 ssDNA binding fluorescence polarization; stronger effect = higher value; concentration not given here
[11] = compounds altering Cy5-DNA-NS3h complex signal – biochemical, LOPAC1280, artefact control for HCV NS3 helicase inhibitor project (AID 687037; call rule not given here); settings: Cy5-DNA-NS3h complex fluorescence interference counterscreen
[12] = blockers of cellular phospholipid synthesis – cell-based, LOPAC library, screen 4, primary screen (AID 1347384; call rule not given here); settings: animal cells, phospholipid biosynthesis inhibition screen; at 10 µM
[13] = galactose survival enhancers in mitochondrial complex I cybrids – cell-based, galactose medium, ATP luminescence, primary screen (AID 1645843;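 active = z-score of at least 1.8 in each of two replicates, scored against plate mean and spread of sample wells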;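 note: positive z means more ATP and so rescue of galactose-driven cybrid death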); settings: complex I mutant cybrid cells, 72 h, stronger effect = higher value
[14] = stronger effect = lower value, cell number ratio, induced over uninduced
[15] = measured here: relative caspase fold change +Dox/-Dox
[16] = measured here: total cells with miR-34 induction, stronger effect = lower value
[17] = measured here: total cells without miR-34 induction
[18] = MELAS cybrid survival, CellTiter-Glo 48 h, stronger effect = higher value
[19] = Rieske KO mouse fibroblast survival, CellTiter-Glo 72 h

ATP-dependent translocase ABCB1 (Homo sapiens), sequence (P08183 whole entry, looked up): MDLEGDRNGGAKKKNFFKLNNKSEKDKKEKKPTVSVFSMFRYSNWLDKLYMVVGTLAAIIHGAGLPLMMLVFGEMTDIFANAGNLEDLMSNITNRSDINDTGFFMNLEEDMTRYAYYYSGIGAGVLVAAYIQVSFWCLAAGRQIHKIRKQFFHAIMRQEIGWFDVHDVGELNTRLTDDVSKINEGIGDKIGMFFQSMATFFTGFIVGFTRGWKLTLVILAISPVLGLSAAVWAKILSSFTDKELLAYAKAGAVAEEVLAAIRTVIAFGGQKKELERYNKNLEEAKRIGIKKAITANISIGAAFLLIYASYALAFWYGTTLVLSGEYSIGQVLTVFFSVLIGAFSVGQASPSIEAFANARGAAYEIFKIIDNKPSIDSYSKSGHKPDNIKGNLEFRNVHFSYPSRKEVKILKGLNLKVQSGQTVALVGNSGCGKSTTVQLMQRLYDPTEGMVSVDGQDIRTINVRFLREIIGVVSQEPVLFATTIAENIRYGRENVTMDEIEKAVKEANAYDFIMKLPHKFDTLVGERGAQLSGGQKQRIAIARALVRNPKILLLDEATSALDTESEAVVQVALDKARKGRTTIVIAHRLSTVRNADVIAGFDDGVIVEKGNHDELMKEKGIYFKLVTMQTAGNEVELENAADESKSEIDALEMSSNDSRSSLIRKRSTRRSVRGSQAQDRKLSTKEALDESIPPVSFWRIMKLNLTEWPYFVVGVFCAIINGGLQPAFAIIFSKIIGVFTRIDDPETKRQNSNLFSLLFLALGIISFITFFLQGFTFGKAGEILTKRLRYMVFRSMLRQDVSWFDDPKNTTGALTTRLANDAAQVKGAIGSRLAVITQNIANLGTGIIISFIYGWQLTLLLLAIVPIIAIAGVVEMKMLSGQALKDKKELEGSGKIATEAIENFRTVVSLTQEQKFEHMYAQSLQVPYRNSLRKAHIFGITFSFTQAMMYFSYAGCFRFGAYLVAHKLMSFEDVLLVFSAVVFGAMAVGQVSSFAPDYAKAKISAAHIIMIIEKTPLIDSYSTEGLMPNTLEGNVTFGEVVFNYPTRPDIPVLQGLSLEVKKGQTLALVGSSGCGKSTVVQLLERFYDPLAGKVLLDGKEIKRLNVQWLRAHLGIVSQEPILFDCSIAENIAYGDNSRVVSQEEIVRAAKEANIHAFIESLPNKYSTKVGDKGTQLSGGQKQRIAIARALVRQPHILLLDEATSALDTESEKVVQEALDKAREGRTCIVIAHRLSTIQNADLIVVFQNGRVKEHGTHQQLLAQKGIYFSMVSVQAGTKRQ

With `COc1ccc(C2=NC(c3ccc(Cl)cc3)C(c3ccc(Cl)cc3)N2C(=O)N2CCNC(=O)C2)c(OC(C)C)c1` (centres undefined) the fold change [1, 14] was 0.914 (inactive) and 0.912 (inactive) and 0.921 (inactive), the fold change [1, 15] was 0.374 and 0.688 and 0.486 and the cell count [1, 16] was 2920 and 2710 and 7580. The cell count [1, 17] was 3200 and 2970 and 8230, the SSMD [2] was 2.83 and the cell count [2] was 7540. For the same compound, the plate-normalised HSF1 focus index [2] was 1.18 (inactive), the z-score [3, 18] was 0.254 (inactive) and -0.293 (inactive) and -0.371 (inactive) and the z-score [3, 19] was 0.0375 and 0.393 and 0.654. For the same compound, the viability ([4]; at 0.000305 µM, OCI-C5x cells, with rucaparib 10 µM, 100% = cells with rucaparib alone) was 120% (inactive), the viability ([4]; at 0.000305 µM, OCI-C5x cells, without rucaparib) was 129% (inactive) and the viability ([4]; at 0.000305 µM, OCI-P5x cells, with rucaparib 20 µM, 100% = cells with rucaparib alone) was 108% (inactive). For the same compound, the viability ([4]; at 0.000305 µM, OCI-P5x cells, without rucaparib) was 104% (inactive), the viability ([4]; at 0.00122 µM, OCI-C5x cells, with rucaparib 10 µM, 100% = cells with rucaparib alone) was 116% (inactive) and the viability ([4]; at 0.00122 µM, OCI-C5x cells, without rucaparib) was 136% (inactive). The viability ([4]; at 0.00122 µM, OCI-P5x cells, with rucaparib 20 µM, 100% = cells with rucaparib alone) was 104% (inactive), the viability ([4]; at 0.00122 µM, OCI-P5x cells, without rucaparib) was 93.6% (active) and the viability ([4]; at 0.00488 µM, OCI-C5x cells, with rucaparib 10 µM, 100% = cells with rucaparib alone) was 112% (inactive). For the same compound, the viability ([4]; at 0.00488 µM, OCI-C5x cells, without rucaparib) was 124% (inactive), the viability ([4]; at 0.00488 µM, OCI-P5x cells, with rucaparib 20 µM, 100% = cells with rucaparib alone) was 96.2% (active) and the viability ([4]; at 0.00488 µM, OCI-P5x cells, without rucaparib) was 91.7% (active). The viability ([4]; at 0.0195 µM, OCI-C5x cells, with rucaparib 10 µM, 100% = cells with rucaparib alone) was 110% (inactive), the viability ([4]; at 0.0195 µM, OCI-C5x cells, without rucaparib) was 128% (inactive) and the viability ([4]; at 0.0195 µM, OCI-P5x cells, with rucaparib 20 µM, 100% = cells with rucaparib alone) was 97% (active). For the same compound, the viability ([4]; at 0.0195 µM, OCI-P5x cells, without rucaparib) was 93.4% (active), the viability ([4]; at 0.0781 µM, OCI-C5x cells, with rucaparib 10 µM, 100% = cells with rucaparib alone) was 108% (inactive) and the viability ([4]; at 0.0781 µM, OCI-C5x cells, without rucaparib) was 124% (inactive). For the same compound, the viability ([4]; at 0.0781 µM, OCI-P5x cells, with rucaparib 20 µM, 100% = cells with rucaparib alone) was 102% (inactive), the viability ([4]; at 0.0781 µM, OCI-P5x cells, without rucaparib) was 95.5% (active) and the viability ([4]; at 0.313 µM, OCI-C5x cells, with rucaparib 10 µM, 100% = cells with rucaparib alone) was 113% (inactive). For the same compound, the viability ([4]; at 0.313 µM, OCI-C5x cells, without rucaparib) was 115% (inactive), the viability ([4]; at 0.313 µM, OCI-P5x cells, with rucaparib 20 µM, 100% = cells with rucaparib alone) was 97.6% (active) and the viability ([4]; at 0.313 µM, OCI-P5x cells, without rucaparib) was 86.9% (active). The viability ([4]; at 1.25 µM, OCI-C5x cells, with rucaparib 10 µM, 100% = cells with rucaparib alone) was 103% (inactive), the viability ([4]; at 1.25 µM, OCI-C5x cells, without rucaparib) was 111% (inactive) and the viability ([4]; at 1.25 µM, OCI-P5x cells, with rucaparib 20 µM, 100% = cells with rucaparib alone) was 91.3% (active). For the same compound, the viability ([4]; at 1.25 µM, OCI-P5x cells, without rucaparib) was 89.1% (active), the viability ([4]; at 5 µM, OCI-C5x cells, with rucaparib 10 µM, 100% = cells with rucaparib alone) was 109% (inactive) and the viability ([4]; at 5 µM, OCI-C5x cells, without rucaparib) was 104% (inactive). For the same compound, the viability ([4]; at 5 µM, OCI-P5x cells, with rucaparib 20 µM, 100% = cells with rucaparib alone) was 82.1% (active) and the viability ([4]; at 5 µM, OCI-P5x cells, without rucaparib) was 90.4% (active).

In the case of `CCCCCCCCCCCCC/C=C/[C@@H](O)[C@H](CO)NCCCCCCCC`, the survival [5] is reported as 61.3 (inactive), the fold change [1, 14] is reported as 0.925 (inactive) and 1 (inactive) and the fold change [1, 15] is reported as 1.2 and 0.737. For the same compound, the cell count [1, 16] was 5120 and 5820, the cell count [1, 17] was 5540 and 5810 and the fold fluorescence [6] was 10.3 (inactive).

For `CCCCCCCC(=O)OC[C@H](CO)OC(=O)CCCCCCC`, the survival [5] was 75.3 (inactive), the fold change [1, 14] was 1 (inactive) and 1.04 (inactive) and the fold change [1, 15] was 1.36 and 0.811. The cell count [1, 16] was 5210 and 5590, the cell count [1, 17] was 5190 and 5400 and the fold fluorescence [6] was 6.5 (inactive).

With `CCCCCCCC/C=C\C/C=C\C/C=C\CCCC(=O)NCCO` the survival [5] was 87.2 (inactive), the fold change [1, 14] was 0.911 (inactive) and 1.07 (inactive) and the fold change [1, 15] was 0.981 and 0.763. The cell count [1, 16] was 6100 and 5740, the cell count [1, 17] was 6690 and 5350 and the fold fluorescence [6] was 4.64 (inactive).

In the case of `COc1ccc(-c2ccc(N)[n+](CCCC(=O)O)n2)cc1`, the fluorescence slope change [7] is reported as 101% (active), the period change [8] is reported as 0.235 h (inactive) and the survival [5] is reported as 6.75 (inactive). The parasite load remaining [9] was 113% (inactive) and 70.4% (inactive), the viability [9] was 102% and 78.3% and the inhibition [10] was -3% (inactive). For the same compound, the fluorescence ratio (interference) [11] was 0.9 (inactive), the fold change [1, 14] was 0.962 (inactive) and 0.851 (inactive) and the fold change [1, 15] was 1.4 and 1.26. The cell count [1, 16] was 9690 and 9480, the cell count [1, 17] was 10100 and 11100 and the outcome [12] was “inactive”. For the same compound, the z-score [3, 18] was 0.473 (inactive), the z-score [3, 19] was 0.0476 and the z-score [13] was 0.685 (inactive).
